PubChem BioAssay AID1159580 (chemical genetic matrix, 2015)
In all, about 5,500 compounds went through this assay and about 2,000 (36%) were called active. Inconclusive results (about 18%) are left out. No stated cut-off is given here; in the data, active means normalized growth mostly below about 0.91 (no sharp cut-off); inconclusive means no clear call, values can overlap the other calls; inactive means mostly above about 0.92. Some of the results follow.

Experiment: chemical genetic growth profiling, strain panel (AID 1159580);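 further: tested at 20 µM; growth read once vehicle control cultures reached saturation at 30 °C; 1 = growth at the plate median or of vehicle wells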
Settings: growth OD

Measured: normalized growth

COc1ccc2c(c1)CCC1C2CCC2(C)C1C[C@@H](O)C2O (stereo not given in full)
inactive: S. cerevisiae deletion strains, locus YJL187C, strain SWE1, stronger effect = lower value 0.991 | S. cerevisiae deletion strains, locus YJR043C, strain POL32, stronger effect = lower value 0.999 | S. cerevisiae deletion strains, locus YJR075W, strain HOC1, stronger effect = lower value 0.982 | S. cerevisiae deletion strains, locus YKL009W, strain mrt4, stronger effect = lower value 0.948 | S. cerevisiae deletion strains, locus YKL068W, stronger effect = lower value 1 | S. cerevisiae deletion strains, locus YKL085W, strain MDH1 (second series), stronger effect = lower value 0.997 | S. cerevisiae deletion strains, locus YKL085W, strain MDH1, stronger effect = lower value 0.997 | S. cerevisiae deletion strains, locus YKL160W, strain elf1, stronger effect = lower value 0.958 | S. cerevisiae deletion strains, locus YKL190W, strain CNB1, stronger effect = lower value 1.01 | S. cerevisiae deletion strains, locus YKR001C, strain vps1, stronger effect = lower value 0.956 | S. cerevisiae deletion strains, locus YKR026C, strain gcn3, stronger effect = lower value 0.994 | S. cerevisiae deletion strains, locus YKR091W, strain srl3, stronger effect = lower value 0.997 | S. cerevisiae deletion strains, locus YLL001W, strain dnm1, stronger effect = lower value 0.966 | S. cerevisiae deletion strains, locus YLL026W, stronger effect = lower value 0.974 | S. cerevisiae deletion strains, locus YLL041C, strain sdh2, stronger effect = lower value 0.982 | S. cerevisiae deletion strains, locus YLR027C, strain aat2, stronger effect = lower value 0.974 | S. cerevisiae deletion strains, locus YLR039C, strain RIC1, stronger effect = lower value 0.947 | S. cerevisiae deletion strains, locus YLR058C, strain SHM2, stronger effect = lower value 1 | S. cerevisiae deletion strains, locus YLR102C, strain apc9, stronger effect = lower value 0.99 | S. cerevisiae deletion strains, locus YLR221C, strain rsa3, stronger effect = lower value 0.929 | S. cerevisiae deletion strains, locus YLR258W, strain gsy2, stronger effect = lower value 0.965 | S. cerevisiae deletion strains, locus YLR262C, strain YPT6, stronger effect = lower value 0.943 | S. cerevisiae deletion strains, locus YLR268W, strain sec22, stronger effect = lower value 0.973 | S. cerevisiae deletion strains, locus YLR330W, strain CHS5, stronger effect = lower value 1.01 | S. cerevisiae deletion strains, locus YLR342W, strain FKS1 (second series), stronger effect = lower value 0.912 | S. cerevisiae deletion strains, locus YLR342W, strain FKS1, stronger effect = lower value 0.947 | S. cerevisiae deletion strains, locus YLR357W, strain rsc2, stronger effect = lower value 0.987 | S. cerevisiae deletion strains, locus YLR370C, strain arc18, stronger effect = lower value 1 | S. cerevisiae deletion strains, locus YLR371W, strain rom2, stronger effect = lower value 0.985 | S. cerevisiae deletion strains, locus YLR384C, strain iki3, stronger effect = lower value 1.01 | S. cerevisiae deletion strains, locus YLR418C, strain cdc73, stronger effect = lower value 0.894 | S. cerevisiae deletion strains, locus YML016C, strain PPZ1, stronger effect = lower value 1.01 | S. cerevisiae deletion strains, locus YML032C, strain rad52, stronger effect = lower value 0.972 | S. cerevisiae deletion strains, locus YML120C, strain ndi1, stronger effect = lower value 0.998 | S. cerevisiae deletion strains, locus YML124C, strain tub3, stronger effect = lower value 0.998 | S. cerevisiae deletion strains, locus YMR058W, strain fet3, stronger effect = lower value 0.968 | S. cerevisiae deletion strains, locus YMR078C, strain ctf18, stronger effect = lower value 0.992 | S. cerevisiae deletion strains, locus YMR125W, strain sto1, stronger effect = lower value 1.01 | S. cerevisiae deletion strains, locus YMR129W, stronger effect = lower value 1.01 | S. cerevisiae deletion strains, locus YMR205C, strain PFK2, stronger effect = lower value 0.964 | S. cerevisiae deletion strains, locus YMR223W, strain ubp8, stronger effect = lower value 0.965 | S. cerevisiae deletion strains, locus YMR231W, strain pep5, stronger effect = lower value 0.998 | S. cerevisiae deletion strains, locus YMR307W, strain GAS1, stronger effect = lower value 0.782 | S. cerevisiae deletion strains, locus YNL067W, strain RPL9B, stronger effect = lower value 0.979 | S. cerevisiae deletion strains, locus YNL128W, strain TEP1, stronger effect = lower value 0.992 | S. cerevisiae deletion strains, locus YNL209W, strain ssb2, stronger effect = lower value 1 | S. cerevisiae deletion strains, locus YNL233W, strain BNI4, stronger effect = lower value 0.989 | S. cerevisiae deletion strains, locus YNL248C, strain rpa49, stronger effect = lower value 0.979 | S. cerevisiae deletion strains, locus YNL250W, strain rad50, stronger effect = lower value 0.983 | S. cerevisiae deletion strains, locus YNL271C, strain bni1, stronger effect = lower value 0.983 | S. cerevisiae deletion strains, locus YNL298W, strain CLA4, stronger effect = lower value 0.966 | S. cerevisiae deletion strains, locus YNL307C, strain MCK1, stronger effect = lower value 0.967 | S. cerevisiae deletion strains, locus YNL322C, strain KRE1 (second series), stronger effect = lower value 1.01 | S. cerevisiae deletion strains, locus YNR049C, strain mso1, stronger effect = lower value 1.01 | S. cerevisiae deletion strains, locus YNR052C, strain pop2, stronger effect = lower value 0.987 | S. cerevisiae deletion strains, locus YOL006C, strain TOP1, stronger effect = lower value 0.902 | S. cerevisiae deletion strains, locus YOL012C, strain htz1 0.926 | S. cerevisiae deletion strains, locus YOL147C, strain pex11, stronger effect = lower value 1 | S. cerevisiae deletion strains, locus YOR001W, strain rrp6, stronger effect = lower value 0.986 | S. cerevisiae deletion strains, locus YOR061W, strain CKA2, stronger effect = lower value 1.01 | S. cerevisiae deletion strains, locus YOR069W, strain VPS5, stronger effect = lower value 1.01 | S. cerevisiae deletion strains, locus YOR070C, strain gyp1, stronger effect = lower value 0.998 | S. cerevisiae deletion strains, locus YOR080W, strain dia2, stronger effect = lower value 1 | S. cerevisiae deletion strains, locus YOR083W, strain WHI5, stronger effect = lower value 0.914 | S. cerevisiae deletion strains, locus YOR106W, strain vam3, stronger effect = lower value 0.916 | S. cerevisiae deletion strains, locus YOR136W, strain idh2, stronger effect = lower value 0.997 | S. cerevisiae deletion strains, locus YOR144C, strain elg1, stronger effect = lower value 0.995 | S. cerevisiae deletion strains, locus YOR184W, strain ser1, stronger effect = lower value 0.945 | S. cerevisiae deletion strains, locus YOR265W, strain rbl2, stronger effect = lower value 0.999 | S. cerevisiae deletion strains, locus YOR270C, strain vph1, stronger effect = lower value 1.11 | S. cerevisiae deletion strains, locus YOR290C, strain snf2, stronger effect = lower value 0.94 | S. cerevisiae deletion strains, locus YOR316C, strain cot1, stronger effect = lower value 0.991 | S. cerevisiae deletion strains, locus YPL051W, strain arl3, stronger effect = lower value 0.941 | S. cerevisiae deletion strains, locus YPL078C, strain atp4, stronger effect = lower value 0.929 | S. cerevisiae deletion strains, locus YPL106C, strain sse1, stronger effect = lower value 1.03 | S. cerevisiae deletion strains, locus YPL240C, strain hsp82, stronger effect = lower value 1.01 | S. cerevisiae deletion strains, locus YPR119W, strain clb2, stronger effect = lower value 0.991 | S. cerevisiae deletion strains, locus YPR141C, strain kar3, stronger effect = lower value 0.993 | S. cerevisiae deletion strains, locus YPR163C, strain tif3, stronger effect = lower value 0.985 | S. cerevisiae deletion strains, locus YPR167C, strain met16, stronger effect = lower value 0.991 | S. cerevisiae deletion strains, strain wtn01, stronger effect = lower value 0.978 | S. cerevisiae strains, strain wild type, stronger effect = lower value 1.01
active: S. cerevisiae deletion strains, locus YLR262C, strain YPT6 (second series), stronger effect = lower value 0.755 | S. cerevisiae deletion strains, locus YLR320W, strain mms22, stronger effect = lower value 0.876 | S. cerevisiae deletion strains, locus YNL071W, strain lat1, stronger effect = lower value 0.833
